PubChem BioAssay (NCATS)
Records with an inconclusive call do not appear. Activity calls are given as the source filed them. The call rests on the fitted dose curve.
Potency means the concentration at half of the fitted maximal effect.

Assay: Cell Viability - MRC5 (AID 434);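 further: potency reflects cytotoxicity seen as loss of intracellular ATP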
Conditions: MRC5 lung fibroblast viability, qHTS
Source text: NIH Chemical Genomics Center [NCGC]
NIH Molecular Libraries Screening Centers Network [MLSCN]
National Institutes of Environmental Health Sciences [NIEHS]
National Toxicology Program [NTP]
We have developed a 1536-well cell-based assay for quantitative high throughput screening (qHTS) against a number of cell lines to determine in vitro cytotoxicity of small molecules. This particular assay uses the MRC5 cell line which is derived from normal human lung fibroblasts.
NCGC Assay Protocol Summary:
The CellTiter-Glo luminescent cell viability assay (Promega) is a homogeneous method to measure the number of viable cells in culture. The end point readout of this assay is based on quantitation of intracellular ATP, an indicator of metabolic activity, using the luciferase reaction. Luciferase catalyzes the oxidation of beetle Luciferin to oxyluciferin and light in the presence of ATP. The luminescent signal is proportional to amount of ATP present.
Using the CellTiter-Glo luminescent cell viability assay, the amount of cellular ATP was measured in the MRC5 cell line with complete culture medium following compound treatment for 40 hours. The assay was performed in opaque white Kalypsys 1536-well plates. In the screen, tamoxifen and doxorubicin were used as positive controls. Library compounds were measured for their ability to cause acute toxicity in the cell line, as reflected by a decrease in intracellular ATP levels, in a concentration-dependent manner. Data were normalized to the controls for basal activity (DMSO only) and 100% inhibition (100 uM tamoxifen). AC50 values were determined from concentration-response data modeled with the standard Hill equation.
qHTS protocol for CellTiter Glo MRC5 cellular assay
[Step] [Parameter] [Value] [Description]
1. Reagent; 5 uL; 1500 MRC5 cells/well
2. Time; 5 hr; 37 °C incubation
4. Controls; 23 nL; Tamoxifen 0.34 uM to 100 uM & Doxorubicin 0.02 nM to 100 uM
5. Time; 40 hr; 37 °C incubation
6. Reagent; 5 uL; CellTiter Glo reagent
7. Time; 20 min; Room Temperature
8. Detection; Luminescence; Viewlux plate reader
Keywords: cell viability, cytotoxicity, MRC5 cell line, luminescence, NTPHTS, NTPHTS_NCGC, NIEHS, EPA, DSSTox, MLSMR, MLSCN, NIH Roadmap, qHTS, NCGC
For `CC(C)(c1ccc(OCC2CO2)cc1)c1ccc(OCC2CO2)cc1` (stereo not drawn), the Potency was > 92 µM (inactive).
With `CCOc1cc(C=O)ccc1O` the Potency was > 92 µM (inactive).
In the case of `CC(C)COC(=O)c1ccccc1C(=O)OCC(C)C`, the Potency was > 92 µM (inactive).
In the case of `COC(=O)c1ccccc1C(=O)OC`, the Potency was > 92 µM (inactive).
In the case of `COC1=CC(=O)OC(CCc2ccc3c(c2)OCO3)C1` (stereo not drawn), the Potency was > 92 µM (inactive).
For `c1ccc2c(c1)-c1cccc3cccc-2c13`, the Potency was > 92 µM (inactive).
In the case of `CCOC(=O)c1ccccc1N`, the Potency was > 92 µM (inactive).
For `Cc1ccccc1O`, the Potency was > 92 µM (inactive).
With `CC(=O)/C=C/c1ccccc1` the Potency was > 92 µM (inactive).
In the case of `O=Cc1ccccc1`, the Potency was > 92 µM (inactive).
In the case of `Oc1ccccc1Cl`, the Potency was > 92 µM (inactive).
With `Oc1c(Cl)c(Cl)c(Cl)c(Cl)c1Cl` the Potency was > 92 µM (inactive).
For `c1ccc(Nc2ccc3ccccc3c2)cc1`, the Potency was > 92 µM (inactive).
